Sampled rows, rich in hits. Any-hit rate of the full collection: about 19%.
IL-1B inflam inh = inhibitors of inflammasome signaling (IL-1 beta secretion) | THP-1 LPS/ATP IL-1B secretion, AlphaLISA, 16 h; hits give low values | activity change, % at 57.5 µM | 360,000 tested, 4.7% active; in the data active means activity change below about -50%; inconclusive means mostly about -30% to -49%
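Secreted IL-1B measured by AlphaLISA bead assay after 16 h compound exposure of THP-1 cells; compounds (final up to 57.5 uM) added 1 h before LPS (250 ng/mL) and ATP (1.25 mM) stimulation; lower signal means less secretion.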
TDP1 cell noCPT = qHTS for Inhibitors of human tyrosyl-DNA phosphodiesterase 1 (TDP1): qHTS in cells in absence of CPT; 420,000 tested, 15% active; AID 686978, 2013; Potency, µM (doses to about 46.2 µM), for inactives: at the highest dose activity change, negative = growth inhibition, hits mostly inhibitors; DT40 Tdp1-/- hTDP1 cells, no CPT, ATP luminescence, 48 h; further: potency means the concentration at half of the fitted maximal effect; nearly all actives have a fitted effect of over 55% in size
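Luminescent ATP content (CellTiter-Glo) served as the growth readout. Knockout chicken DT40 cells expressing human TDP1 were exposed to compounds without camptothecin for a minimum 48 hr at 37 °C.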
HT1080NT lethal = kills 2HG-producing HT-1080-NT fibrosarcoma cells | HT-1080-NT fibrosarcoma viability, CellTiter-Glo ATP luminescence, 48 h | Potency, µM (top dose mostly 46.1 µM), for inactives: at the highest dose activity, negative = less viability, usual class: cytotoxic | 360,000 tested, 1.6% active | AID 686970;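 further: NT is the 2HG producing partner of a matched IDH1 knockdown line; potency means the concentration at half of the fitted maximal effect; 0% = DMSO-treated cells and -100% = media-only wells without cells; nearly all actives have a fitted effect of over 55% in size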
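Viability of the 2HG-overproducing fibrosarcoma line after 48 hours of compound exposure at 37 degrees C was determined by luminescence with CellTiter-Glo, and concentration-effect curves were then fitted and categorized.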
TDP1 cell CPT = growth inhibition of DT40 Tdp1-/-;hTDP1 cells with camptothecin (screen for TDP1 inhibitors); chicken DT40 Tdp1-/-;hTDP1 cells + 20 nM CPT, ATP luminescence, 48 h; Potency, µM (titrated, usually from 46.2 µM), for the others: top-dose activity change, negative = growth inhibition, usual class: inhibitors; 420,000 tested, 12% active; further: potency means the concentration at half of the fitted maximal effect; nearly all actives have a fitted effect of over 55% in size
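Chicken DT40 Tdp1-/- cells complemented with human TDP1, 400 cells/well, exposed to compounds plus 20 nM camptothecin for at least 48 h at 37 C; viability read as ATP content by CellTiter-Glo luminescence.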
HT1080 IDH1KD tx = kills HT-1080 cells with IDH1 knockdown. HT-1080 IDH1 knockdown viability, ATP luminescence, 48 h. Potency, µM (doses to about 46.1 µM), for the others: at the top dose activity, negative = toxicity, actives largely listed as cytotoxic. 360,000 tested, 2% active. AID 686971;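 further: potency means the concentration at half of the fitted maximal effect; 0% = DMSO wells and -100% = cell-free medium wells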
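Cytotoxicity counter-line: IDH1KD HT-1080, 48 h, CellTiter-Glo. Curves classed by r2, magnitude and activity.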
* = called active by the depositor; ? = inconclusive; · = no result shown; ! = not active in a repeat; [ ] = dose if it differs, or a comment. Unless noted, the call rests on the fitted dose curve; in most records, active means well fitted curve in the direction sought with a large enough effect; inconclusive means small, poorly fitted or top-dose-only effect, or another doubt; inactive means no such curve, though single readings can be large; an effect the other way counts as inactive or inconclusive. Unless noted, on the % scale 0 is the no-effect control and ±100 the full control effect.

SMILES	IL-1B inflam inh	TDP1 cell noCPT	HT1080NT lethal	TDP1 cell CPT	HT1080 IDH1KD tx
O=C(COc1ccc2ccc(=O)oc2c1)N1CCC(C(=O)O)(c2ccccc2)CC1	2	2%	-6%	-10%	2%
CCC1CN1P(=O)(N1CCCC1)N1CC1CC (centres undefined)	1	?	-3%	?	14%
COc1ccc2c(c1)[C@@]13CCCCC1[C@@H](C2)N(C)CC3 (some centres undefined)	·	16µM*	·	-125%	·
O=C(CCC1CCCN(Cc2cccc3c2OCO3)C1)NCc1ccc(F)c(F)c1 (centres undefined)	-16	?	2%	?	-10%
CCCC[N+]12C3CC(C(CC)[C@H]1O)[C@@H]1C(O)C4(C[C@@H]12)c1ccccc1N(C)C34 (some centres undefined)	·	-10%[9.04 µM]	·	?	·
O=C(COC(=O)Cc1ccccc1)NNC(=O)c1ccc([N+](=O)[O-])cc1	10	12%	-8%	-13%	-5%
N#CC1c2ccccc2-n2nncc2CN1Cc1cc(Cl)cc(Cl)c1 (centres undefined)	-102*	1.8µM*	8.2µM*	1.6µM*	6.5µM*
O=C1CS[C@@H](c2ccccc2Cl)c2cc(Cl)ccc2N1	·	?	·	-8%	·
CCC(C)NC(=O)c1c(N)n(Cc2ccc3c(c2)OCO3)c2nc3ccccc3nc12 (centres undefined)	?	26µM*	?	?	?
COP(=O)(OC)C(Nc1ccccn1)c1ccccc1 (centres undefined)	13	0%	7%	-2%	14%
Cc1cc(OCC(=O)OC(C)(C)C)c2c3c(c(=O)oc2c1)CCC3	32	-25%	-1%	-23%	-3%
CCCCc1ncc(CN2CCCC(C(=O)c3ccc(SC)cc3)C2)[nH]1 (centres undefined)	9	?	-18%	?	2%
COc1ccc(CC2c3cc(OC)c(OC)cc3CCN2C)cc1OC (centres undefined)	-15	23µM*!	-4%	18µM*!	-5%
O=C1NCN(c2ccccc2)C12CCN(C(c1cccc3ccccc13)c1nnnn1Cc1ccccc1)CC2 (centres undefined)	?	23µM*	?	18µM*	?
COc1ccc(C(C)=O)cc1CN1CC=C(c2ccccc2)CC1	21	?	11%	?	0%
CCCCC(=O)OCC(=O)[C@]1(O)Cc2c(O)c3c(c(O)c2[C@@H](O[C@H]2C[C@H](NC(=O)C(F)(F)F)[C@H](O)[C@H](C)O2)C1)C(=O)c1c(OC)cccc1C3=O	·	1.3µM*	·	1.5µM*	·
Cn1nc(C(C)(C)C)cc1C(=O)N1CCCCC1c1cc(C(=O)Nc2ccc(F)c(Cl)c2)no1 (centres undefined)	-64*	?	?	21µM*	?
COc1ccc(CCn2c(O)c(C=Nc3ccc(NC(C)=O)cc3)c(=O)[nH]c2=O)cc1OC	14	-19%	?	?	-3%
COc1ccc(-c2[nH]ncc2CNC(C)Cc2ccsc2)c(F)c1 (centres undefined)	-2	?	-4%	?	-1%
CCC1(CC)C(=O)NC(=O)NC1=O	·	19%	·	2%	·
CCc1ccc(CN2CCN(Cc3ccc(SC)cc3)CC2)cc1	-91*	21µM*	?	?	?
CCN(CC)C(=O)Oc1cc2c(-c3cc4cccc(OC)c4o3)cc(=O)oc2cc1C	-11	23µM*	5%	16µM*	9%
Cc1cccc(-n2c(/C=C/c3cccc4ccccc34)nc3ccccc3c2=O)c1	·	6.5µM*	·	9.2µM*	·
COC(=O)C1=C(c2ccc(OCc3ccccc3)cc2)C[C@@H]2CC[C@H]1N2C(=O)NCc1ccc(N(C)C)cc1	32	?	4%	?	10%
COc1cc2c(c(OC)c1OC)-c1ccc(O)c(=O)cc1[C@@H](NC(C)=O)CC2	99	6.5µM*	6.5µM*	5.2µM*	5.2µM*
SMILES	IL-1B inflam inh	TDP1 cell noCPT	HT1080NT lethal	TDP1 cell CPT	HT1080 IDH1KD tx
COc1cc2c3c(c1OC)-c1cc(O)ccc1CC3NCC2 (centres undefined)	40	?	1%	-5%	2%
CCCc1nc(SCC(=O)N2CCc3ccccc3C2)c2ccccc2n1	-72*	?	?	?	?
C[C@H]1C=CC(=O)O[C@H]1c1ccccc1	-105*	?	-25%	?	-20%
CSc1ccc(CN2CCN(c3ccccc3C)CC2)cc1	-17	?	-19%	?	-21%
CN(C)C(=S)SC(=S)N(C)C	·	0.84µM*	·	0.84µM*	·
CCOc1ccc(N2C(=O)/C(=C\c3cccs3)C(=O)NC2=S)cc1	-99*	?	?	?	-17%
CC(=O)N1CC[N+](C)(C)CC1	·	-5%	·	-3%	·
C=C1C([C@@]2(C)C(OC(C)=O)CC(=O)O[C@@](C)(COC(C)=O)C2CC(=O)OC)C(OC=O)C(OC(=O)C(OC(C)=O)C(C)CC)[C@]2(C)C(c3ccoc3)CC(=O)C12O (some centres undefined)	·	-10%	·	-4%	·
CCN1C(=O)CC(=O)N(CC)C1=S	-11	0%	20%	-4%	13%
COc1ccccc1-c1nn2c(=O)cc(CN3CCN(C(=O)COc4ccccc4Cl)CC3)nc2s1	·	21µM*	·	?	·
Cc1cc(OCC(=O)N2C[C@H]3C[C@@H](C2)c2cccc(=O)n2C3)c2c(C)c(C)c(=O)oc2c1	7	-7%	-10%	1%	-1%
COCCCn1c(N)c(C(=O)NCc2ccco2)c2nc3ccccc3nc21	-19	?	-1%	?	-9%
CN1C(=S)CN=C(c2ccccc2)c2cc(Cl)ccc21	·	15µM*	·	?	·
Fc1cccc(CNCCc2c[nH]c3ccccc23)c1	?	?	1%	?	2%
COC(=O)C1=C(c2ccc(C(C)=O)cc2)C[C@@H]2CC[C@H]1N2C(=O)N1CCOCC1	13	?	0%	-22%	0%
COCCNC(=O)c1c(N)n(Cc2ccco2)c2nc3ccccc3nc12	-6	?	-28%	?	?
CCCn1c(=O)n(C)c(=O)c2c(SCC(=O)NC34CC5CC(CC(C5)C3)C4)nc(CC(C)C)nc21	8	?	12%	15µM*	0%
O=C(Nc1ccc(F)cc1)Oc1ccc[nH]c1=O	?	?	?	?	21µM*
